# Measurements: PMC5540273 (PLoS ONE, 2017)
# System: CDKL1
# Details: concentration: 1 μM,replicates: in singlicate; n = 1
# 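Note: KINOMEscan kinase panel screen.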
row,Compound,%Inh [%]
1,Cc1cc(C(=O)Nc2ccc(Oc3ccc4nc(NC(=O)C5CC5)cn4n3)cc2)nn1-c1ccccc1,55
2,CN(C)CC(O)COc1ccc(Nc2nccc(-c3cnn4nc(N5CCOCC5)ccc34)n2)cc1 (stereo not drawn) [GW767488],67
3,CCN(CC)CCOc1ccc(Nc2ncc3cc(-c4c(Cl)cccc4Cl)c(=O)n(C)c3n2)cc1 [SB-601273],12
4,Cc1cc2cn[nH]c2cc1-c1cccc2c(N)c(C(N)=O)nnc12,29
5,O=C(NCCNc1ccnc(NCc2ccc(F)cc2)n1)c1cc2ccccc2s1 [GSK1379944],12
6,COc1ccc(C[C@@H](CN)NC(=O)c2cc(Br)c(-c3ccnc4[nH]ccc34)s2)cc1.Cl.Cl [GSK1389063],80
7,CN(C)CCOc1ccc(-c2cc(-c3c[nH]nc3-c3ccccn3)ccn2)cc1 [GW835314],25
8,Cl.Cl.NC[C@H](CC1CCCCC1)NC(=O)c1cc(Br)c(-c2ccnc3[nH]ccc23)s1 [GSK1581427],12
9,Cl.Oc1cc(-c2nc(-c3ccccc3)[nH]c2-c2ccncc2)ccc1Cl [SB-386023],0
10,Cc1ccc2c(-c3ccncc3)c(-c3ccc(F)cc3)nn2c1.Cl [GW461484],15
11,Nc1nc(Nc2ccccc2)cc(-c2ccc3c(N)n[nH]c3c2)n1 [GSK2225749],0
12,C[C@@H](Oc1cc(-c2cnn(C3CCNCC3)c2)cnc1N)c1c(Cl)ccc(F)c1Cl,20
13,C=CC(=O)Nc1cc2c(Nc3ccc(F)c(Cl)c3)ncnc2cc1OCCCN1CCOCC1 [GW781483],17
14,Cc1ccc(-n2nc(C(C)(C)C)cc2NC(=O)Nc2ccc(OCCN3CCOCC3)c3ccccc23)cc1 [GW839464],32
15,CC(C)Nc1cc(-c2ccc3c(N)n[nH]c3c2)nc(N)n1 [GSK2221681],0
16,Cl.Cl.NC[C@H](Cc1ccc(C(F)(F)F)cc1)NC(=O)c1cc(Br)c(-c2ccnc3[nH]ccc23)s1 [GSK1487252],6
17,CCN(CC)CCCCNc1ncc2cc(-c3c(Cl)cccc3Cl)c(NC(=O)NC(C)(C)C)nc2n1,14
18,C[C@@H]1CCN(C(=O)CC#N)C[C@@H]1N(C)c1ncnc2[nH]ccc12,3
19,Cc1n[nH]c2ccc(-c3cc(OC[C@@H](N)Cc4ccccc4)cnc3-c3ccoc3)cc12.O=C(O)C(F)(F)F.O=C(O)C(F)(F)F [GSK507358],6
20,O=C(NCCCN1CCOC1=O)c1cnc(NCc2cc(Cl)ccc2Cl)nc1NC1CCCC1,25
21,Cl.Cl.Nc1nc(-c2ccc3c(N)n[nH]c3c2)cc(N2CCCC(NC(=O)c3ccccc3)C2)n1 (stereo not drawn) [GSK2286775],0
22,Cc1occc1-c1nc(N)c(OC[C@@H](N)Cc2c[nH]c3ccccc23)cc1-c1cc2c(C)n[nH]c2cn1 [GSK1660450],0
23,CCn1c(-c2nonc2N)nc2c(C#CC(C)(C)O)nc(OCCN)cc21.Cl.Cl [GSK902056],0
24,CNC(=O)c1ccccc1Sc1ccc2c(/C=C/c3ccccn3)n[nH]c2c1,8
25,CC(C)N1C(=O)Cc2cc(Nc3ncc(C(F)(F)F)c(NCc4cccc(S(C)(=O)=O)c4)n3)ccc21,0
26,C[C@H]1Oc2cc(cnc2N)-c2c(nn(C)c2C#N)CN(C)C(=O)c2ccc(F)cc21,34
27,NC(=O)c1cc(-c2ccccc2)cc2c(C3CCNCC3)c[nH]c12 [GSK301362],1
